# Compound activity (PubChem BioAssay)
# Sampled rows, rich in hits. Any-hit rate of the full collection: about 4%.
# D1 antagonist – blocks dopamine activation of the human D1 receptor | P21728 | HEK293 TREx D1 cells, calcium flux, dopamine EC80; hits give low values | activity change, negative = inhibition, % at 10 µM | hit rate 3.2% among 360,000 | AID 504652; in the data active = activity change below about -30%; also: % is scaled to controls: 0 for no effect and ±100 for the full control effect
# Target sequence (P21728 whole entry, looked up): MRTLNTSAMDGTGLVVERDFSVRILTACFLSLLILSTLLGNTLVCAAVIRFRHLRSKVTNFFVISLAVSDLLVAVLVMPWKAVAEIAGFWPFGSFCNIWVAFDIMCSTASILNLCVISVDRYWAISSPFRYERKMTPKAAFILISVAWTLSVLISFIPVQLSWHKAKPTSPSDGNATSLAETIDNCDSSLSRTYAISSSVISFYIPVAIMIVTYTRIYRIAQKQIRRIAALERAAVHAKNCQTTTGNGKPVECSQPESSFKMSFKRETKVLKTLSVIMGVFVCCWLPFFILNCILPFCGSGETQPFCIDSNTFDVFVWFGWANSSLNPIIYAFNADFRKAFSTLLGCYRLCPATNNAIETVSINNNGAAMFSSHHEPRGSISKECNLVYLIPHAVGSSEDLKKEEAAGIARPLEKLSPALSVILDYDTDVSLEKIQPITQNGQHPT
#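 Tetracycline-induced HEK293 T-REx cells with force-coupled D1 receptor were loaded with a no-wash calcium dye. Compound was added after a 10 s baseline and read kinetically for 180 s; EC80 dopamine was then added and calcium flux followed another 180 s.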
# D1 PAM – human D1 dopamine receptor positive modulation. HEK293 TREx D1 cells, calcium flux, dopamine EC20 potentiation. AID 504651. potentiation, % at 10 µM. hit rate 0.036% among 360,000; in the data active = potentiation above about 30%; also: 0% is about no effect
# TRHR ag – TRH receptor (human) agonism | P34981 | TRHR cells, calcium flux fluo-8, FDSS agonist mode | activation, % at 2 µM | hit rate 0.18% among 360,000; also: 0% is about no effect
#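 Steps: seed TRHR cells overnight; add fluo-8 no-wash Ca dye, RT 30 min–1.5 h; record 10 s baseline; pin-transfer compounds; monitor fluorescence 1 cycle/s for the agonist window. Calcium increases flag candidate agonists.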
# D1 agonist – agonists of human D1 dopamine receptor; hit rate 1% among 360,000; HEK293 T-REx D1 cells, calcium flux, agonist mode; activation, % at 2 µM; P21728; AID 504660; also: 0% is about no effect
#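 Tetracycline-induced HEK293 TREx D1 cells, force-coupled to calcium signalling, were dye-loaded with a no-wash calcium kit. Compound was pin-added after a 10 s baseline. Fluorescence was read kinetically at 1 cycle/s for 180 s, with calcium rises flagged as agonism.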
# TRHR enhancer – TRH receptor (human) allosteric enhancement; TRHR cells, fluo-8 calcium fluorescence, EC20 TRH enhancement; enhancement, % at 2 µM; hit rate 0.66% among 360,000; AID 493056; in the data active = enhancement above about 30%; also: 0% is about no effect
#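 Enhancer read-out: after compound pinning and an initial kinetic agonist-mode read, an EC20 of TRH (10 nM final) was injected and fluo-8 calcium signal (Ex 480/Em 530) followed at 1 s/cycle for 100 cycles in TRHR-expressing cells.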
# Glioma ERSR ind – induces the endoplasmic reticulum stress response in human glioma cells; U87-MG GRP78 promoter luciferase reporter, 16 h; Potency, µM, for inactives: top-dose activation, most hits filed as activators; hit rate 0.02% among 420,000; AID 602332; active = well fitted activation curve with a large enough effect; also: potency is read from the fitted curve at half-maximal effect; series mostly up to about 76 µM; % of control where 0% means no effect; nearly all actives have a fitted effect of over 35% in size
#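 Stably transfected U87-MG glioma cells carrying a GRP78-based luciferase sensor; 16 h compound incubation. Luminescence end-point read 10 min after Bright-Glo addition at room temperature.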
# Starred values were filed as active, the others as inactive; / = no result given. Rule as the data show it, unless noted: active = activation above about 30%; inactive = the rest.
SMILES,D1 antagonist,D1 PAM,TRHR ag,D1 agonist,TRHR enhancer,Glioma ERSR ind
O=C(CNC(=O)c1ccccc1O)N/N=C/c1cc(Br)ccc1OC(=O)/C=C/c1ccco1,-32.7*,-7.8,1.4,6.6,14.7,0.6%
CC(C(=O)Oc1ccc2c(c1)OCO2)N1C(=O)c2ccccc2C1=O (stereo unspecified),-40.1*,-8.4,0.5,8.9,-7.1,/
CCN1CCN(c2ccc(NC(=O)CCc3c(C)nc4c(-c5ccccc5)c(C)nn4c3C)cc2)CC1,-84.2*,-10.1,-1.0,4.1,0.7,-3.9%
Cc1oc(C(=O)Nc2ccc(O)cc2)cc1COc1ccccc1,-32.3*,-4.7,-1.1,4.8,4.4,1.5%
COc1cccc(C2=NN(S(C)(=O)=O)C(c3cn(-c4ccccc4)nc3-c3cccs3)C2)c1 (stereo unspecified),-39.0*,-1.9,2.3,1.0,20.8,0.6%
COC(=O)c1cc(OC)c(OC)cc1NC(=S)NC(=O)c1ccco1,-37.5*,-3.9,0.6,0.4,-4.5,4.3%
COc1ccc(-n2c(C)cc(/C=N/Nc3nnc(C)n3N)c2C)cc1,-2.6,-4.0,-0.9,1.2,2.6,-11.9%
COc1ccc(NS(=O)(=O)c2ccc(OC)c(NC(=O)CCC3CCCCC3)c2)cc1,-35.5*,-3.7,-0.1,4.9,13.5,-4.1%
Cc1ccccc1OCC(=O)Nc1ccccc1C(=O)OCc1cc(=O)n2c(C)csc2n1,-39.7*,-0.4,0.4,-0.3,1.8,-0.2%
COc1cccc(C2(CC(=O)N3CCCOc4c(cccc4OC)C3)CC(=O)N(C)C2=O)c1 (stereo unspecified),/,/,/,/,/,0.2%
CCOC(=O)C1CCN(C(=O)Cn2nc(C)n3nc(-c4ccc(CC)cc4)cc3c2=O)CC1,-4.4,-1.8,-0.4,0.4,1.7,-2.0%
CN1CCOc2ccc(S(=O)(=O)N3CCN(S(=O)(=O)c4c(F)cccc4F)CC3)cc21,6.5,4.5,-0.1,1.2,1.8,/
O=C(NCc1ccccc1)C1CCCN(S(=O)(=O)c2ccc(F)cc2)C1 (stereo unspecified),3.3,-2.6,-0.2,3.2,36.0*,-5.6%
COC(=O)CCSc1cc([N+](=O)[O-])cc2c1c(C1OCCO1)nn2-c1ccccc1,-35.6*,4.5,0.7,18.5,-2.4,-0.5%
COCCN(C(=O)COC(=O)c1cc2c(s1)CCCC2)c1c(N)n(Cc2ccccc2)c(=O)[nH]c1=O,3.4,-4.8,-0.1,-1.7,-4.8,-2.6%
C=Cc1ccc([C@H]2N[C@@H](C(=O)O)CC[C@@H]2C)cc1,/,/,/,/,/,-2.8%
Cc1n[nH]c(C)c1NC(=O)CN1CCN(S(=O)(=O)c2ccc(C(F)(F)F)cc2)CC1,/,/,/,/,/,1.3%
Cc1cc(C(=O)Nc2ccccc2-c2nc(CNC(=O)C3COc4ccccc4O3)c(C)o2)c(C)o1 (stereo unspecified),/,/,/,/,/,-0.2%
O=C1CCCCN1CCCC(=O)N1CCCC(Nc2ccccc2)C1 (stereo unspecified),-50.8*,-5.3,0.6,7.3,-5.6,-2.9%
COc1cccc(NC(=S)N2CCN(C/C=C/c3ccccc3)CC2)c1,-11.4,0.4,-0.8,1.6,0.5,0.3%
Cc1nnc2c(N3CCN(CCO)CC3)nc3ccccc3n12,-5.9,-1.1,0.7,3.6,3.7,-3.8%
COc1cccc(NC(=O)/C(C#N)=C/c2ccc(-c3ccc(C)cc3)o2)c1,-11.1,7.3,33.6*,110.1*,8.4,0.6%
C/C(=C/CCC(C)[C@H]1CC[C@@]2(C)C3=C(CC[C@]12C)[C@@]1(C)CCC(=O)C(C)(C)[C@@H]1CC3)C(=O)O (stereo partly specified),-33.9*,-6.5,0.2,9.1,18.4,0.0%
NNC(=O)c1ccc(C(=O)N(c2ccccc2)c2ccccc2)cc1,/,/,/,/,/,2.1%
O=C(CN1CCN(Cc2ccc(F)cc2)CC1)Nc1nc2ccccc2s1,-30.3*,-3.2,0.0,12.0,-7.1,-0.3%
SMILES,D1 antagonist,D1 PAM,TRHR ag,D1 agonist,TRHR enhancer,Glioma ERSR ind
COc1ccc(NC(=O)Cc2nnc(SCC(=O)NC3CCCCC3C)n2C)cc1 (stereo unspecified),3.6,1.4,-0.2,3.1,4.4,-2.2%
Cc1cc2c(s1)c1cnn(Cc3c(F)cccc3C(F)(F)F)c(=O)c1n2C,-0.9,-5.7,-0.6,8.9,-1.4,/
CCCOc1ccc(C(=O)CCC(=O)OCC(=O)Nc2ccc(OCC)cc2)cc1,-1.5,-6.1,0.0,6.8,4.5,/
Cc1ccccc1C(=O)N1CCN(c2ccc(NC(=O)c3ccc([N+](=O)[O-])o3)cc2)CC1,2.7,-4.0,0.6,6.7,-2.9,-14.8%
Cc1cc(C)n(-c2nc(NCCN(C)C)c3c4c(sc3n2)CCCC4)n1,6.8,-3.6,-0.7,32.8*,2.7,-4.5%
S=C(NCc1ccc2c(c1)OCO2)Nc1ccc2nsnc2c1,-33.1*,-6.9,1.6,34.1*,-1.5,-0.7%
C=CCNC(=O)COC(=O)c1ccc(Cl)c(S(N)(=O)=O)c1,-37.1*,-15.3,-0.1,2.6,3.8,-3.5%
COc1cccc(OCCNCc2ccccc2)c1,-17.7,33.6*,0.3,4.5,1.7,-2.9%
O=C(/C=C/c1ccc(F)cc1)NC(=S)NNC(=O)[C@H]1C[C@@H]1c1ccccc1,-2.2,2.0,0.5,8.3,-0.7,1.3%
Cc1nc(N2CCN(Cc3ccccc3)CC2)nc2c1C(=O)CC(c1ccco1)C2 (stereo unspecified),-32.2*,-2.6,-0.1,1.1,3.7,-3.0%
CCC(=O)Nc1ccc(S(=O)(=O)Nc2ccccn2)cc1,-0.8,6.1,1.5,4.6,0.4,-5.3%
O=C(CSc1nc2ccccc2c(=O)n1NC(=O)Cc1ccccc1)NCc1ccco1,-26.6,-2.5,0.4,2.0,-6.7,-2.2%
CC(=O)c1nc2ccccc2n1S(=O)(=O)c1ccc(Cl)cc1,-36.5*,-10.2,-0.8,4.7,2.1,-1.0%
COC(=O)[C@H]1C2CC3c4[nH]c5ccccc5c4CCN3CC2CC[C@@H]1O (stereo partly specified),/,/,/,/,/,-3.6%
CCc1ccc(Sc2cc(C(=O)NCCCN3CCC(C)CC3)c3ccccc3n2)cc1,-20.9,0.1,0.6,29.5,7.9,-7.0%
COCCCNC(=O)c1c(NC(=O)Cc2coc3cc(C)cc(C)c23)sc2c1CCCC2,-8.1,0.8,0.7,2.0,-1.1,-3.5%
O=C(CCC(=O)Nc1ccccc1)NNC(=O)C(c1ccccc1)c1ccccc1,-10.8,-6.8,-0.3,-0.3,1.1,-4.5%
COc1cc2c(cc1OC)-c1n[nH]c(=S)n1C(C)(C)C2,-59.2*,-11.7,-0.5,-0.4,0.0,10.6%
Cc1ccc(C(=O)NCCNS(=O)(=O)c2ccccc2)cn1,16.4,-1.0,0.0,5.5,39.3*,-2.2%
CCC1CCCCN1CCCNC(=O)C1CCCN(c2nn3c(=O)cc(C)nc3s2)C1 (stereo unspecified),-2.4,-6.4,-0.1,3.3,-1.6,-3.1%
COc1cccc(CN(C(=O)c2ccccc2)C2CCS(=O)(=O)C2)c1 (stereo unspecified),-34.9*,-11.1,-0.2,1.5,-6.7,4.8%
COc1ccccc1N(C)S(=O)(=O)c1ccc(C(=O)Nc2nccs2)cc1,-66.5*,-5.2,0.3,0.4,-19.3,-4.1%
CCOc1ccccc1NC(=O)Cn1c(=O)oc2cc(S(=O)(=O)NCc3ccccc3)ccc21,-39.1*,-3.2,-0.5,2.1,-4.9,-3.0%
COc1ccc(-c2ccc3c(N)c(C(=O)NC(C)C)sc3n2)cc1OC,17.8,2.8,-3.0,1.2,7.3,3.1%
COc1ccccc1NS(=O)(=O)c1cc(NC(=O)c2cccs2)ccc1N1CCOCC1,-30.1*,2.5,0.7,3.1,-0.4,-3.1%
